# Measured values taken from ChEMBL document CHEMBL3988442, “University of Dundee, Small-Polar-MMV Screening Library” (2021).
# In all, about 48,000 compounds went through this assay and about 13,000 (27%) showed an effect of 50% or more. The list shows a part of the results.
# Tested on: Wolbachia pipientis
# Assay: Anti-Wolbachia Cell-Based Screen
# Type: functional
# Design: scale not given: in the data most compounds retested in dose-response had high values
# Conditions: 5 µM
row,Structure (SMILES),Percent Effect
1,CC(=O)N1CCCC1c1nnn2cc(NCc3cccnc3)ccc12.O=C(O)C(F)(F)F.O=C(O)C(F)(F)F (stereo not drawn),4.094%
2,CC(C)Nc1nc(N2CCCC2)nc2c1CCN(S(C)(=O)=O)CC2.O=C(O)C(F)(F)F.O=C(O)C(F)(F)F,110.6%
3,CNS(=O)(=O)CCCN1CCCN(Cc2ccccc2)CC1C (stereo not drawn),-3.956%
4,Cc1noc(CN2CCN(C(C)C(=O)NCc3cccs3)CC2)n1 (stereo not drawn),10.97%
5,c1cc(-c2noc([C@@H]3Cc4nc[nH]c4CN3)n2)ccn1,-6.71%
6,Cc1csc(N2CCN(C(=O)Cc3ccsc3)CC2)n1,4.933%
7,CC(C)(O)CCc1ccc(C(=O)N2CCN(CC(F)(F)F)CC2)cc1,0.1309%
8,C[C@@H]1CN(Cc2nnc(-c3cccnc3)o2)CC[C@]1(C)O,-2.885%
9,N#Cc1cccc(S(=O)(=O)NC(=O)COCC(F)(F)F)c1,-9.311%
10,COCC(C)(C#N)NC(=O)COc1ccccc1Br (stereo not drawn),-5.931%
11,Cc1nc(CN(C)C(=O)c2cc(C)sc2NC(=O)C(C)(C)C)no1,-2.602%
12,CS(=O)(=O)N1C[C@H]2CCCN(Cc3cccs3)[C@H]2C1.O=C(O)C(F)(F)F,3.048%
13,O=C1CC(c2ccccc2)c2c(n3ccsc3nc2=O)N1 (stereo not drawn),12.02%
14,COCC(=O)Nc1ccnc(OCCN(C)C)c1,5.238%
15,Cc1nnc(CN2CCN(Cc3nccn3C)CC2)n1C,-10.76%
16,COc1cccc(-c2n[nH]cc2C(=O)NC(C)CC(=O)O)c1 (stereo not drawn),-19.78%
17,Cc1cnn(C2CN(Cc3noc(C4CC4)n3)C2)c1,-0.9556%
18,CCc1c(C)sc2ncnc(N3CC[C@@H](N4CCC(O)CC4)[C@H](O)C3)c12,-2.578%
19,CC(Cc1ccc(C(F)(F)F)cc1)C(=O)N1CCCS1(=O)=O (stereo not drawn),-11.51%
20,c1cnnc(N[C@@H]2CC[C@@H]3CN(Cc4ccc5[nH]ccc5c4)C[C@@H]32)c1,53.89%
21,Cc1csc(C2(NCC(O)COc3ccc(F)cc3)CCC2)n1 (stereo not drawn),-11.72%
22,CC1=Nc2c(c(O)nn2C(C)C)C(c2cn(C)nc2C)S1 (stereo not drawn),105.3%
23,Cc1cc(C(=O)N2CCCC(c3nccn3C)C2)cc(S(N)(=O)=O)c1C (stereo not drawn),99.7%
24,CC(=O)NC1CCN(c2nc(N(C)C)nc3c2CCCC3)CC1,10.24%
25,COCCNC(=O)CN1CCN(c2nc(C)cs2)C(C)C1 (stereo not drawn),5.094%

row,Structure (SMILES),Percent Effect
1,Cc1ccc(Cc2cnc(NC(=O)C3CNC(=O)N3)s2)cc1F (stereo not drawn),1.212%
2,COc1ccc(CN(Cc2ccco2)Cc2[nH]cnc2C)c(OC)c1.O=C(O)CC(O)(CC(=O)O)C(=O)O,111.9%
3,Cc1ccc(N2CCCC(c3[nH]ncc3-c3ccccc3)C2)nn1 (stereo not drawn),25.67%
4,Cc1ccc(C(=O)N(C)S(C)(=O)=O)cc1Cl,-6.894%
5,CC(=O)N1CCc2c(nc(-c3ccccn3)nc2N(C)CC(O)CO)C1 (stereo not drawn),1.269%
6,Cn1nc(CNC(=O)C2COc3ccccc3O2)cc1C1CC1 (stereo not drawn),-7.331%
7,CCCN1CCC(CC(=O)N[C@H](C(=O)O)c2cccc(F)c2F)CC1,-4.75%
8,COCc1noc(-c2ccc(N(C)Cc3nccs3)nc2)n1,22.14%
9,Cc1cc(CSCc2csc(CS(C)(=O)=O)n2)no1,97.95%
10,NC(=O)c1cccc(OCC(=O)N2CCCC(n3ccnc3)C2)c1 (stereo not drawn),113%
11,CN1CCO[C@@H]2CN(S(=O)(=O)c3ccccc3F)CC[C@@H]2C1.O=C(O)C(F)(F)F,-5.27%
12,CC(Cc1ccsc1)NC(=O)c1cc(N2CCNC2=O)ccc1F (stereo not drawn),-0.338%
13,CC(C)Cc1nnc(SCC(=O)O)n1-c1ccc(F)cc1F,1.309%
14,CCOc1cccc(CNC2CCCN(Cc3noc(C)n3)C2)c1 (stereo not drawn),100.5%
15,OCC1(O)CCCN(Cc2ccc(-c3cc[nH]n3)s2)CC1 (stereo not drawn),3.83%
16,CCc1c(C)sc2ncnc(N3CC[C@@H](N4CCOCC4)[C@H](O)C3)c12,-13.58%
17,Cc1cccc(S(=O)(=O)NCc2cccc(CS(C)(=O)=O)c2)c1,-26.55%
18,Cc1nc(-c2ccsc2)ccc1C(=O)NCCC(=O)N1CCCC1,0.2112%
19,O=C(NC1CC1)[C@H]1[C@@H]2CN(Cc3ccc(-c4ccn[nH]4)s3)C[C@@H]21,-3.84%
20,O=C1NC2(CCN(C(=O)c3ccc(Cl)cn3)CC2)CC1c1ccccc1 (stereo not drawn),-25.51%
21,NC(=O)CCn1nnc(-c2cc3ccccc3o2)n1,8.655%
22,Cc1ccc(C(C)(O)CNC(=O)c2sccc2OC(F)F)o1 (stereo not drawn),-15.69%
23,Cc1oncc1C(=O)N1CCC2(CCN(Cc3cccc(F)c3)C2=O)C1 (stereo not drawn),82.89%
24,CC(C)(NC(=O)c1coc(COc2cccc(F)c2)n1)C(N)=O,11.65%
25,Cc1cc(C)n(C2CCCN(C(=O)c3c(C)noc3C)C2)n1 (stereo not drawn),-7.23%

row,Structure (SMILES),Percent Effect
1,Cc1ccc(NC2CCN(C(=O)CCc3cscn3)CC2)nn1,118.6%
2,CN1CCN([C@@H]2CN(C(=O)c3cc4cccc(F)c4[nH]3)C[C@H]2O)CC1,104.7%
3,Cc1cccc(-c2noc([C@@H]3Cc4nc[nH]c4CN3)n2)c1,-0.5604%
4,CCOc1cc(C(=O)N2CCCC(c3noc(C)n3)C2)ccn1 (stereo not drawn),-8.742%
5,Cc1noc(C2CCN(C(=O)CCNS(C)(=O)=O)CC2)n1,-0.9329%
6,Cn1c(SCC2OCCc3ccccc32)n[nH]c1=O (stereo not drawn),-11.92%
7,O=C(Nc1ccccc1)C1CN(CC2CCOCC2)CC12CCOCC2.O=C(O)C(F)(F)F (stereo not drawn),-3.242%
8,CC(C)N1CCC(Cc2cncc(-c3cccc(C(=O)O)c3)n2)C1 (stereo not drawn),113.7%
9,COc1ccc(C2CCCN2C(=O)c2csc(NC(C)=O)n2)cc1 (stereo not drawn),-0.5039%
10,O=S1(=O)NC(c2ccnc(N3CCCC3)n2)=Nc2ccccc21,149.4%
11,O=C(c1coc2ccccc12)N1CCCC(O)(CO)CC1 (stereo not drawn),-11.92%
12,Cc1cc(C)c(S(=O)(=O)Nc2c(C)nc(N3CCCC3)nc2C)cc1C,12.58%
13,CN1CC(=O)N(c2cccc(F)c2)CC12CCN(Cc1ccsc1)C2.O=C(O)C(F)(F)F.O=C(O)C(F)(F)F (stereo not drawn),7.196%
14,CC(C)c1nc(C2CCCN2CCc2ccccn2)no1 (stereo not drawn),92.65%
15,CC(C)(C)n1ncc2c1NC(=O)CC2c1ccsc1 (stereo not drawn),12.08%
16,COc1cccc(-c2noc3c2CN(c2nc(C)ncc2C)CC3)c1,-35.21%
17,N#Cc1ccc(NCc2cccc(COC3CCOCC3)c2)nc1,-4.004%
18,O=C1CC2(CCN(c3nccc(-c4cc(C(=O)O)ccn4)n3)CC2)CN1,4.533%
19,CN(CCS(=O)(=O)c1cc(Cl)ccc1Cl)CC(N)=O,6.108%
20,COc1ccc(OCc2cc(C(=O)N3CCSCC3)n[nH]2)c(Cl)c1,-44.95%
21,CN(C)Cc1ccnc(C2CCCN2Cc2ccc(F)cn2)n1 (stereo not drawn),110.9%
22,CCOc1cc(C)nc(N2CCN(C(C)c3nc(C)no3)CC2)n1 (stereo not drawn),-8.841%
23,Cc1nc(N2CCN(C(=O)C(C)(C)C)CC2)cc(-n2cnc(C)c2C)n1,-0.05678%
24,Cc1nc(CN(C)C2CCN(CCCOc3ccccc3C)C2)no1 (stereo not drawn),109.1%
25,Cc1cccc(C(=O)NC2CCN(c3cnn(C)c3)C2=O)c1C (stereo not drawn),3.687%

row,Structure (SMILES),Percent Effect
1,Cn1cc(C(=O)N2CCCC(c3ncc[nH]3)C2)cn1 (stereo not drawn),-9.118%
2,O=S1(=O)NCC2(CCN(Cc3ccncc3)CC2)Oc2ncccc21,130.7%
3,CCOCC(O)CN1CCN(C(=O)c2ccc(OC)cc2F)CC1 (stereo not drawn),5.863%
4,O=C(CSc1ccc2c(c1)OCCO2)NS(=O)(=O)c1ccccc1F,11.66%
5,Cc1cccc2nc(CN3CCCC(Cn4ccnn4)C3)cc(=O)n12 (stereo not drawn),-2.392%
6,CN(C)C(=O)CO[C@@H]1CC[C@H]2[C@H]1OCCN2c1ncc(F)cn1.O=C(O)C(F)(F)F,112.4%
7,c1cncc(-c2nnc([C@H]3CCN(CC4CC4)C3)o2)c1,10.36%
8,CN1CCN(Cc2cccnc2)C(=O)C12CCN(C1CCOC1)CC2.O=C(O)C(F)(F)F.O=C(O)C(F)(F)F.O=C(O)C(F)(F)F (stereo not drawn),20.83%
9,CCN1CC(C(=O)N2CCC(Oc3ccccc3C)CC2)CC1=O (stereo not drawn),-3.691%
10,CNC(=O)c1cccc(Nc2cnn(C)c2)c1,-6.81%
11,CCOc1ccccc1C(=O)N1CCCC(O)(CN(C)C)C1 (stereo not drawn),8.806%
12,CC(C)[C@@H]1CN(Cc2ccccc2C#N)C[C@H]1C(=O)O,-3.453%
13,CCOC(=O)CCNC(=O)N1CCCC(CNC(=O)c2cccs2)C1 (stereo not drawn),-0.8406%
14,Cc1noc(C)c1CNCC1Cn2nncc2CO1.O=C(O)C(F)(F)F (stereo not drawn),106%
15,O=C(C1CCCN(C2CCOCC2)C1)N1CCc2ncccc2C1 (stereo not drawn),101.2%
16,O=C(CCn1ccc2ccccc21)N1CCC(Nc2cccnn2)CC1,-13.71%
17,CN1CCN(CC2(O)CCN(C(=O)CCc3ccccc3F)C2)CC1 (stereo not drawn),132.9%
18,CCn1ccnc1CN1CCC(N(C)Cc2ncc(C)o2)C1 (stereo not drawn),-2.074%
19,Cc1ncc(CN2CCCC(O)(c3ccc(F)cc3)CC2)n1C.O=C(O)CC(O)(CC(=O)O)C(=O)O (stereo not drawn),96.51%
20,COCCN1CCC(CNC(=O)C2(c3cccc(Cl)c3)CC2)C1 (stereo not drawn),119%
21,COCC(=O)N1CCc2c(CNS(C)(=O)=O)n[nH]c2C1,5.679%
22,CC(C)=CCN1CCN(C(C)c2cccnc2)CC1 (stereo not drawn),2.838%
23,Cc1ccc([C@@H]2CN(C(=O)c3cc(C)n[nH]3)C[C@H]2NC(=O)C2CC2)cc1,4.814%
